From PubChem BioAssay (NCI)
The panel holds about 83,000 compounds, 20% with a hit somewhere; the sample as a whole holds those more often.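 Compound tested at a single concentration for 48 hours in 96-well plates; a percent growth value below 10 was scored as active.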 The source made the active and inactive calls.

What was measured:
Test in all cases: NCI-60 one-dose screen, 48 h (100 = growth as untreated, 0 = no growth, -100 = all killed)
Conditions in all cases: 10 µM unless noted
NCI-H23 lung = system: NCI-H23 lung
NCI-H226 lung = system: NCI-H226 lung
NCI-H322M lung = system: NCI-H322M lung
HOP-62 NSCLC = system: HOP-62 NSCLC
NCI-H460 lung = system: NCI-H460 lung
HOP-92 NSCLC = system: HOP-92 NSCLC
NCI-H522 lung = system: NCI-H522 lung
A549/ATCC NSCLC = system: A549/ATCC NSCLC
786-0 renal = system: 786-0 renal
COLO 205 colon = system: COLO 205 colon
DU-145 prostate = system: DU-145 prostate
K-562 leukemia = system: K-562 leukemia
MALME-3M melanoma = system: MALME-3M melanoma
MDA-MB-231 breast = system: MDA-MB-231 breast
RXF 393 renal = system: RXF 393 renal
SF-268 CNS = system: SF-268 CNS
SF-295 CNS = system: SF-295 CNS
SF-539 CNS = system: SF-539 CNS
UACC-257 melanoma = system: UACC-257 melanoma
M14 melanoma = system: M14 melanoma

Measured: growth

COc1ccccc1/C=C/c1cccc(NC(=S)NCCCCN(C)C)c1
active: NCI-H23 lung -97.5% | NCI-H226 lung -71.5% | NCI-H322M lung -87.4% | HOP-62 NSCLC -51.1% | NCI-H460 lung -74.2% | HOP-92 NSCLC -60.9% | NCI-H522 lung -66% | A549/ATCC NSCLC -51.7% | 786-0 renal -55.3% | COLO 205 colon -68.2% | DU-145 prostate -69% | K-562 leukemia 1.56% | MALME-3M melanoma -90.6% | MDA-MB-231 breast -89.8% | RXF 393 renal -94.2% | SF-268 CNS 6.05% | SF-295 CNS -100% | SF-539 CNS -93% | UACC-257 melanoma -82.6% | M14 melanoma -74%

O=C(NN1C(=O)/C(=C/C=C/c2ccc([N+](=O)[O-])o2)SC1=S)c1ccncc1
active: NCI-H23 lung -88.8% | NCI-H226 lung -52.7% | NCI-H322M lung -16.3% | HOP-62 NSCLC -97.5% | NCI-H460 lung -53.6% | HOP-92 NSCLC -85.1% | NCI-H522 lung -83.8% | A549/ATCC NSCLC -34.7% | 786-0 renal -79.9% | COLO 205 colon -96.9% | DU-145 prostate -95% | K-562 leukemia 3.03% | MALME-3M melanoma -91.7% | MDA-MB-231 breast -96.5% | RXF 393 renal -93.6% | SF-268 CNS -75.7% | SF-295 CNS -82.8% | SF-539 CNS -100% | UACC-257 melanoma -86.7% | M14 melanoma -67.9%

COc1ccccc1NC(=O)c1ccc(NC(=O)CCl)s1
active: NCI-H23 lung -66% | NCI-H226 lung -34.6% | NCI-H460 lung -16% | HOP-92 NSCLC -0.226% | NCI-H522 lung -77.3% | A549/ATCC NSCLC -2.86% | 786-0 renal -93.4% | COLO 205 colon 9.16% | K-562 leukemia -8.7% | MALME-3M melanoma -4.74% | MDA-MB-231 breast -58% | RXF 393 renal -56.5% | SF-539 CNS -14.1% | M14 melanoma -74.7%
inactive: NCI-H322M lung 94.1% | HOP-62 NSCLC 41.9% | DU-145 prostate 41.1% | SF-268 CNS 22.3% | SF-295 CNS 31.9% | UACC-257 melanoma 10.6%

Cc1ccc(C2CC(c3ccc(NC(=O)Nc4ccccc4)cc3)=NN2c2ccc(S(C)(=O)=O)cc2)cc1 (stereo not given)
active: NCI-H23 lung -69.1% | NCI-H226 lung -39.2% | NCI-H322M lung 6.06% | HOP-62 NSCLC -39.8% | NCI-H460 lung -5.89% | HOP-92 NSCLC -50.4% | NCI-H522 lung -23.7% | A549/ATCC NSCLC 4.89% | 786-0 renal -31.6% | COLO 205 colon -43.4% | DU-145 prostate 3.25% | MALME-3M melanoma -25.1% | MDA-MB-231 breast -70.1% | RXF 393 renal -78.9% | SF-268 CNS 9.34% | SF-295 CNS -20.3% | SF-539 CNS -97% | M14 melanoma -44.8%
inactive: K-562 leukemia 13.1% | UACC-257 melanoma 34.3%

Cc1ccc2nc(COc3ccc(C(=O)NNC(=O)Nc4ccc(Cl)c(C(F)(F)F)c4)cc3)[nH]c2c1
inactive: NCI-H23 lung 25.9% | NCI-H226 lung 54.2% | NCI-H322M lung 22.3% | NCI-H460 lung 32.8% | NCI-H522 lung 41% | A549/ATCC NSCLC 17.1% | 786-0 renal 50.1% | COLO 205 colon 84.1% | DU-145 prostate 59.3% | K-562 leukemia 20.8% | RXF 393 renal 50.2% | SF-268 CNS 40.1% | SF-295 CNS 63% | M14 melanoma 27.7%
active: HOP-62 NSCLC 6.46% | HOP-92 NSCLC -22.6% | MALME-3M melanoma -48.5% | MDA-MB-231 breast 3.89% | SF-539 CNS -10.6% | UACC-257 melanoma -17.4%

CCOc1ccccc1[C@H]1C(C(=O)c2ccc(Cl)cc2)C2(N[C@@H]1c1ccccc1)C(=O)Nc1ccc(Cl)cc12 (stereo not given in full)
active: HOP-92 NSCLC 2.97% | K-562 leukemia 6.17% | RXF 393 renal 2.56%
inactive: NCI-H23 lung 21.5% | NCI-H226 lung 20.3% | NCI-H322M lung 48.7% | HOP-62 NSCLC 42.6% | NCI-H460 lung 17.3% | NCI-H522 lung 34.1% | A549/ATCC NSCLC 40.5% | 786-0 renal 35% | COLO 205 colon 15.3% | DU-145 prostate 45.2% | MALME-3M melanoma 45.7% | MDA-MB-231 breast 28.8% | SF-268 CNS 46.6% | SF-295 CNS 11.1% | SF-539 CNS 37.2% | UACC-257 melanoma 69.5% | M14 melanoma 22.5%

C[C@@H]1CN(c2ccc3ncc(C#Cc4cncc(C(=O)Nc5ccc(CN6CCN(C)CC6)c(C(F)(F)F)c5)c4)n3n2)C[C@@H](C)O1
active: NCI-H23 lung -87.5% | NCI-H226 lung -86.3% | NCI-H322M lung -78.9% | HOP-62 NSCLC -59.8% | NCI-H460 lung -80% | HOP-92 NSCLC -87.7% | NCI-H522 lung -73.3% | A549/ATCC NSCLC -59% | 786-0 renal -95.9% | COLO 205 colon -77.7% | DU-145 prostate -85.7% | K-562 leukemia -28.1% | MALME-3M melanoma -97.5% | MDA-MB-231 breast -93.1% | RXF 393 renal -96.1% | SF-268 CNS -56.2% | SF-295 CNS -100% | SF-539 CNS -100% | UACC-257 melanoma -86.6% | M14 melanoma -94%

CCOc1ccccc1[C@H]1C(C(=O)c2ccc(Cl)cc2)C2(N[C@@H]1c1ccccc1)C(=O)Nc1ccccc12 (stereo not given in full)
active: NCI-H23 lung 4.22% | NCI-H226 lung -18.4% | NCI-H460 lung -36.3% | HOP-92 NSCLC -22.4% | NCI-H522 lung -3.52% | 786-0 renal -16.4% | COLO 205 colon -81.5% | K-562 leukemia 0.16% | MALME-3M melanoma -15.9% | MDA-MB-231 breast 2.23% | RXF 393 renal -66.5% | SF-295 CNS 9.84%
inactive: NCI-H322M lung 36.1% | HOP-62 NSCLC 32.9% | A549/ATCC NSCLC 57.4% | DU-145 prostate 31% | SF-268 CNS 43.9% | SF-539 CNS 28% | UACC-257 melanoma 55.3% | M14 melanoma 15.2%
